Source: PubChem BioAssay AID1159580 (chemical genetic matrix, 2015)
“And” between values parts separate entries of the source, which are not always exact repeats. Identical values can stand only once. Screen size: about 5,500 compounds; about 2,000 (36%) were called active. Another 18% or so got no clear call; they are omitted. No stated cut-off is given here; in the data, active means normalized growth mostly below about 0.91 (no sharp cut-off); inconclusive means no clear call, values can overlap the other calls; inactive means mostly above about 0.92. This is one part of the list.

Assay: chemical genetic growth profiling, strain panel (AID 1159580);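 further: tested at 20 µM; growth read once vehicle control cultures reached saturation at 30 °C; 1 = growth at the plate median or of vehicle wells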
Details: S. cerevisiae deletion strains, growth OD

Measured: normalized growth

CCCC(=O)Nc1ncnc2c1ncn2C1O[C@@H]2COP(=O)(O)O[C@H]2[C@H]1OC(=O)CCC (stereo not given in full)
inactive: locus YAL013W, strain DEP1, stronger effect = lower value 1 | locus YAL021C, strain ccr4, stronger effect = lower value 0.981 | locus YAL026C, strain drs2, stronger effect = lower value 0.986 | locus YAL030W, strain snc1, stronger effect = lower value 0.994 | locus YBL061C, strain skt5, stronger effect = lower value 0.97 | locus YBR009C, strain hhf1, stronger effect = lower value 0.962 | locus YBR021W, strain FUR4, stronger effect = lower value 0.999 | locus YBR023C, strain chs3, stronger effect = lower value 0.974 | locus YBR171W, strain sec66, stronger effect = lower value 0.971 | locus YBR229C, strain ROT2, stronger effect = lower value 1.01 | locus YBR231C, strain swc5, stronger effect = lower value 0.995 | locus YBR279W, strain paf1, stronger effect = lower value 0.981 | locus YCL011C, strain gbp2, stronger effect = lower value 0.958 | locus YCL016C, strain dcc1, stronger effect = lower value 0.952 | locus YCL029C, strain bik1, stronger effect = lower value 1.02 | locus YCL061C, strain MRC1, stronger effect = lower value 0.977 | locus YCL069W, strain vba3, stronger effect = lower value 0.974 | locus YCR088W, strain abp1, stronger effect = lower value 0.984 | locus YDL005C, strain med2, stronger effect = lower value 0.982 | locus YDL035C, strain GPR1, stronger effect = lower value 1.02 | locus YDL040C, strain nat1, stronger effect = lower value 0.987 | locus YDL074C, strain BRE1, stronger effect = lower value 1 | locus YDL101C, strain DUN1, stronger effect = lower value 1.01 | locus YDL134C, strain PPH21, stronger effect = lower value 1.01 | locus YDL185W, strain tfp1, stronger effect = lower value 1.02 | locus YDL192W, strain arf1, stronger effect = lower value 1.01 | locus YDR001C, strain nth1, stronger effect = lower value 0.986 | locus YDR069C, strain doa4, stronger effect = lower value 0.999 | locus YDR101C, strain arx1, stronger effect = lower value 1.02 | locus YDR137W, strain rgp1, stronger effect = lower value 0.973 | locus YDR150W, strain NUM1, stronger effect = lower value 1 | locus YDR159W, strain sac3, stronger effect = lower value 1.01 | locus YDR162C, strain NBP2, stronger effect = lower value 1.01 | locus YDR195W, strain ref2 1 | locus YDR297W, strain sur2, stronger effect = lower value 0.985 | locus YDR318W, strain mcm21, stronger effect = lower value 1.02 | locus YDR334W, strain swr1, stronger effect = lower value 0.975 | locus YDR335W, strain msn5, stronger effect = lower value 0.988 | locus YDR388W, stronger effect = lower value 1.02 | locus YDR392W, strain spt3, stronger effect = lower value 0.869 | locus YDR502C, strain sam2, stronger effect = lower value 1.01 | locus YEL003W, strain gim4, stronger effect = lower value 0.995 | locus YEL037C, strain rad23, stronger effect = lower value 0.984 | locus YEL061C, strain CIN8 (second series), stronger effect = lower value 0.985 | locus YEL061C, strain CIN8, stronger effect = lower value 1.01 | locus YER015W, strain faa2, stronger effect = lower value 0.98 | locus YER016W, strain bim1, stronger effect = lower value 0.975 | locus YER110C, stronger effect = lower value 1.03 | locus YER111C, strain swi4, stronger effect = lower value 0.973 | locus YER155C, strain BEM2 (second series), stronger effect = lower value 1.01 | locus YER155C, strain BEM2, stronger effect = lower value 0.996 | locus YER167W, strain BCK2, stronger effect = lower value 1.01 | locus YFR010W, strain ubp6, stronger effect = lower value 0.988 | locus YGL078C, strain dbp3, stronger effect = lower value 1.02 | locus YGL086W, strain mad1, stronger effect = lower value 1 | locus YGL167C, strain pmr1, stronger effect = lower value 0.981 | locus YGL173C, strain kem1, stronger effect = lower value 0.979 | locus YGL227W, strain vid30, stronger effect = lower value 0.978 | locus YGL240W, strain doc1, stronger effect = lower value 1.02 | locus YGL248W, strain PDE1, stronger effect = lower value 1.01 | locus YGL253W, strain hxk2, stronger effect = lower value 0.996 | locus YGR135W, strain pre9, stronger effect = lower value 1.03 | locus YGR229C, strain SMI1, stronger effect = lower value 1.01 | locus YGR252W, strain gcn5, stronger effect = lower value 1.04 | locus YHR013C, strain ard1, stronger effect = lower value 0.973 | locus YHR027C, strain rpn1, stronger effect = lower value 0.979 | locus YHR030C, strain SLT2, stronger effect = lower value 1 and 1.02 | locus YHR079C, strain IRE1 (second series), stronger effect = lower value 1.02 | locus YHR079C, strain IRE1, stronger effect = lower value 1.03 | locus YHR094C, strain hxt1, stronger effect = lower value 1.02 | locus YHR129C, strain ARP1, stronger effect = lower value 1 | locus YHR142W, strain chs7, stronger effect = lower value 0.944 | locus YHR200W, strain rpn10, stronger effect = lower value 1.02 | locus YIL066C, strain RNR3, stronger effect = lower value 1.02 | locus YIL073C, strain SPO22, stronger effect = lower value 1.06 | locus YIL125W, strain kgd1, stronger effect = lower value 1.02 | locus YIR030C, strain dcg1, stronger effect = lower value 1.02 | locus YJL092W, strain hpr5, stronger effect = lower value 0.985 | locus YJL095W, strain BCK1 (second series), stronger effect = lower value 0.979 | locus YJL095W, strain BCK1, stronger effect = lower value 1 and 1.03 | locus YJL115W, strain asf1, stronger effect = lower value 0.985 | locus YJL129C, strain trk1, stronger effect = lower value 0.949 | locus YJL134W, strain LCB3, stronger effect = lower value 1.01 | locus YJL154C, strain vps35, stronger effect = lower value 0.97 | locus YJL164C, strain tpk1, stronger effect = lower value 0.968 | locus YJL166W, strain qcr8, stronger effect = lower value 1.01 | locus YJL168C, strain set2, stronger effect = lower value 1.03 | locus YJL187C, strain SWE1 (second series), stronger effect = lower value 1 | locus YJL187C, strain SWE1, stronger effect = lower value 0.992 | locus YJR043C, strain POL32, stronger effect = lower value 1.01
